PubChem BioAssay AID1159580 (chemical genetic matrix, 2015)
Among all 5,500 compounds or so, about 2,000 (36%) were called active. Inconclusive results (about 18%) are left out. No stated cut-off is given here; in the data, active means normalized growth mostly below about 0.91 (no sharp cut-off); inconclusive means no clear call, values can overlap the other calls; inactive means mostly above about 0.92. The list shows a part of the results.

Assay: chemical genetic growth profiling, strain panel (AID 1159580);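 further: tested at 20 µM; growth read once vehicle control cultures reached saturation at 30 °C; 1 = growth at the plate median or of vehicle wells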
Settings: S. cerevisiae deletion strains, growth OD

Measured: normalized growth

CC(=O)O[C@@H]1C[C@@]2(C)[C@H](c3ccoc3)C[C@H]3O[C@]32[C@]2(C)C(=O)C(O)=C3C(C)(C)C(=O)C=C[C@]3(C)C12 (stereo partly drawn)
active: locus YKR001C, strain vps1, stronger effect = lower value 0.812 | locus YLR039C, strain RIC1, stronger effect = lower value 0.513 | locus YLR221C, strain rsa3, stronger effect = lower value 0.863 | locus YLR262C, strain YPT6 (second series), stronger effect = lower value 0.669 | locus YLR262C, strain YPT6, stronger effect = lower value 0.483 | locus YLR268W, strain sec22, stronger effect = lower value 0.832 | locus YLR320W, strain mms22, stronger effect = lower value 0.816 | locus YLR371W, strain rom2, stronger effect = lower value 0.731 | locus YLR418C, strain cdc73, stronger effect = lower value 0.35 | locus YML032C, strain rad52, stronger effect = lower value 0.853 | locus YMR231W, strain pep5, stronger effect = lower value 0.927 | locus YNL071W, strain lat1, stronger effect = lower value 0.736 | locus YNL307C, strain MCK1, stronger effect = lower value 0.571 | locus YNR052C, strain pop2, stronger effect = lower value 0.882 | locus YOL147C, strain pex11, stronger effect = lower value 0.818 | locus YOR144C, strain elg1, stronger effect = lower value 0.864 | locus YOR184W, strain ser1, stronger effect = lower value 0.744 | locus YOR270C, strain vph1, stronger effect = lower value 0.776 | locus YPL051W, strain arl3, stronger effect = lower value 0.895 | locus YPR163C, strain tif3, stronger effect = lower value 0.757 | strain wtn01, stronger effect = lower value 0.864
inactive: locus YJL187C, strain SWE1 (second series), stronger effect = lower value 0.958 | locus YJL187C, strain SWE1, stronger effect = lower value 0.953 | locus YJR043C, strain POL32, stronger effect = lower value 0.97 | locus YJR066W, strain TOR1, stronger effect = lower value 0.888 | locus YKL009W, strain mrt4, stronger effect = lower value 0.94 | locus YKL068W, stronger effect = lower value 0.962 | locus YKL085W, strain MDH1 (second series), stronger effect = lower value 0.993 | locus YKL085W, strain MDH1, stronger effect = lower value 0.993 | locus YKL160W, strain elf1, stronger effect = lower value 0.969 | locus YKR026C, strain gcn3, stronger effect = lower value 0.965 | locus YKR091W, strain srl3, stronger effect = lower value 0.971 | locus YLL001W, strain dnm1, stronger effect = lower value 0.979 | locus YLL026W, stronger effect = lower value 0.96 | locus YLL041C, strain sdh2, stronger effect = lower value 0.976 | locus YLR027C, strain aat2, stronger effect = lower value 0.942 | locus YLR058C, strain SHM2, stronger effect = lower value 0.936 | locus YLR102C, strain apc9, stronger effect = lower value 0.958 | locus YLR113W, strain HOG1, stronger effect = lower value 0.911 | locus YLR258W, strain gsy2, stronger effect = lower value 0.948 | locus YLR342W, strain FKS1, stronger effect = lower value 0.921 | locus YLR357W, strain rsc2, stronger effect = lower value 1.03 | locus YLR370C, strain arc18, stronger effect = lower value 0.927 | locus YLR384C, strain iki3, stronger effect = lower value 0.956 | locus YML016C, strain PPZ1, stronger effect = lower value 0.946 | locus YML120C, strain ndi1, stronger effect = lower value 0.961 | locus YML124C, strain tub3, stronger effect = lower value 0.963 | locus YMR058W, strain fet3, stronger effect = lower value 0.937 | locus YMR078C, strain ctf18, stronger effect = lower value 0.925 | locus YMR125W, strain sto1, stronger effect = lower value 0.957 | locus YMR129W, stronger effect = lower value 0.977 | locus YMR205C, strain PFK2, stronger effect = lower value 0.886 | locus YMR223W, strain ubp8, stronger effect = lower value 0.922 | locus YMR307W, strain GAS1, stronger effect = lower value 0.61 | locus YNL067W, strain RPL9B, stronger effect = lower value 0.985 | locus YNL128W, strain TEP1, stronger effect = lower value 0.914 | locus YNL183C, strain NPR1, stronger effect = lower value 0.909 | locus YNL209W, strain ssb2, stronger effect = lower value 0.974 | locus YNL233W, strain BNI4, stronger effect = lower value 0.935 | locus YNL248C, strain rpa49, stronger effect = lower value 0.952 | locus YNL250W, strain rad50, stronger effect = lower value 1.02 | locus YNL271C, strain bni1, stronger effect = lower value 0.945 | locus YNL298W, strain CLA4, stronger effect = lower value 0.953 | locus YNL322C, strain KRE1 (second series), stronger effect = lower value 0.956 | locus YNR049C, strain mso1, stronger effect = lower value 0.959 | locus YOL006C, strain TOP1, stronger effect = lower value 0.771 | locus YOL012C, strain htz1 0.819 | locus YOR001W, strain rrp6, stronger effect = lower value 0.92 | locus YOR061W, strain CKA2, stronger effect = lower value 0.923 | locus YOR069W, strain VPS5, stronger effect = lower value 0.969 | locus YOR070C, strain gyp1, stronger effect = lower value 0.949 | locus YOR080W, strain dia2, stronger effect = lower value 0.965 | locus YOR083W, strain WHI5, stronger effect = lower value 0.976 | locus YOR106W, strain vam3, stronger effect = lower value 0.942 | locus YOR136W, strain idh2, stronger effect = lower value 0.941 | locus YOR231W, strain MKK1, stronger effect = lower value 0.918 | locus YOR265W, strain rbl2, stronger effect = lower value 0.963 | locus YOR290C, strain snf2, stronger effect = lower value 0.929 | locus YOR316C, strain cot1, stronger effect = lower value 0.962 | locus YPL055C, strain LGE1, stronger effect = lower value 0.803 | locus YPL078C, strain atp4, stronger effect = lower value 0.973 | locus YPL106C, strain sse1, stronger effect = lower value 0.974 | locus YPL240C, strain hsp82, stronger effect = lower value 0.956 | locus YPL241C, strain CIN2, stronger effect = lower value 0.966 | locus YPL256C, strain CLN2, stronger effect = lower value 0.91 | locus YPR119W, strain clb2, stronger effect = lower value 0.959 | locus YPR141C, strain kar3, stronger effect = lower value 0.957 | locus YPR167C, strain met16, stronger effect = lower value 0.945
